# Measured values as given in the supplement of paper PMC7366291.
# Where a name gives a salt, the structure may show the parent alone. ± gives the standard deviation or the standard deviation of the averaged measurements.
# Experiments:
# Settings in all cases: 25 µM; exposure: 24-48 hpf
# [1] = test system: Danio rerio Tg(wt1b:EGFP) embryo, pronephros; assay: glomerular separation, fold change vs DMSO control; higher = glomeruli further apart (abnormal)
# How it was run: (§1)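 Distances and angles describing the pronephros were computed by a Fiji macro from 16 reference points set manually on maximum projections of dorsal images. These images came from dechorionated Tg(wt1b:EGFP) zebrafish embryos held in agarose-filled 96-well plates after exposure to 25 μM compound in 0.5% DMSO, in HEPES-buffered E3 with 0.003% PTU, from 24 to 48 hpf at 28.5°C. Any value more than 2 SD from the feature mean was excluded. Features are stated as fold change relative to the mean of same-day DMSO-treated embryos.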
# [2] = test system: Danio rerio Tg(wt1b:EGFP) embryo, pronephros; assay: glomerular width (mean of left and right), fold change vs DMSO control; higher = wider glomerulus
# How it was run: as §1
# [3] = test system: Danio rerio Tg(wt1b:EGFP) embryo, pronephros; assay: fraction of imaged embryos annotated as normal kidney; higher = less nephrotoxic; extreme values may be limits of the assay
# How it was run: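 Dechorionated Tg(wt1b:EGFP) zebrafish embryos were incubated with 25 μM compound in 0.5% DMSO, 5 mM HEPES-buffered E3 and 0.003% PTU from 24 to 48 hpf at 28.5°C. Pronephroi were then imaged by widefield fluorescence, and the fraction of embryos per treatment assigned by hand to the normal-kidney category is given.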
# [4] = test system: Danio rerio Tg(wt1b:EGFP) embryo, pronephros; assay: pronephric angle neck segment to proximal convoluted tubule (mean of left and right), fold change vs DMSO control; higher = larger pronephric angle
# How it was run: as §1
Compound,glomerular separation [1],glomerular width [2],fraction of imaged embryos annotated as normal kidney [3],pronephric angle neck segment [4]
CCc1nn(CCCN2CCN(c3cccc(Cl)c3)CC2)c(=O)n1CCOc1ccccc1 [Nefazodone hydrochloride],0.987 ± 0.43,1.05 ± 0.061,0.727,0.989 ± 0.012
CCCCOc1ccc(OCCCN2CCOCC2)cc1 [Pramoxine hydrochloride],0.962 ± 0.26,0.951 ± 0.025,0.917,0.993 ± 0.033
Clc1ccc(CSC(Cn2ccnc2)c2ccc(Cl)cc2Cl)cc1 (stereo not given) [Sulconazole nitrate],2.88 ± 1.5,0.798 ± 0.035,0.25,1.38 ± 0.15
CCn1nc(C(=O)O)c(=O)c2cc3c(cc21)OCO3 [Cinoxacin],1.07 ± 0.43,0.979 ± 0.031,0.8,1.05 ± 0.1
CCOC(=O)[C@H](CCc1ccccc1)N[C@@H](C)C(=O)N1CCC[C@H]1C(=O)O [Enalapril maleate],0.704 ± 0.19,1.01 ± 0.03,0.667,0.9423 ± 0.0071
CC(C)NCC(O)COc1ccc(COCCOC(C)C)cc1 (stereo not given) [Bisoprolol fumarate],1.2 ± 0.41,1.07 ± 0.03,0.583,0.999 ± 0.083
CC[C@H](C)C(=O)O[C@H]1C[C@H](O)C=C2C=C[C@H](C)[C@H](CC[C@@H](O)C[C@@H](O)CC(=O)O)[C@H]21 [Pravastatin],1.12 ± 0.39,0.865 ± 0.051,1,1.03 ± 0.035
CCN[C@H]1CN(CCCOC)S(=O)(=O)c2sc(S(N)(=O)=O)cc21 [Brinzolamide],1.47 ± 0.71,1.053 ± 0.0011,0.5,1.1 ± 0.069
Cc1ccsc1/C=C/C1=NCCCN1C [Morantel tartrate],0.982 ± 0.26,1.132 ± 0.011,0.5,1.01 ± 0.019
COc1ccc2[nH]c([S+]([O-])Cc3ncc(C)c(OC)c3C)nc2c1 (stereo not given) [Omeprazole],1.15 ± 0.38,0.935 ± 0.073,0.667,1.1759 ± 0.00043
C[C@@H](O[C@H]1OCCN(Cc2n[nH]c(=O)[nH]2)[C@H]1c1ccc(F)cc1)c1cc(C(F)(F)F)cc(C(F)(F)F)c1 [Aprepitant],0.995 ± 0.34,1.09 ± 0.076,0.667,1.05 ± 0.059
N#Cc1cc(NC(=O)C(=O)O)c(Cl)c(NC(=O)C(=O)O)c1 [Lodoxamide],1.24 ± 0.55,0.9808 ± 0.0037,0.917,1.05 ± 0.059
CCN(Cc1ccncc1)C(=O)C(CO)c1ccccc1 (stereo not given) [Tropicamide],0.966 ± 0.68,1.08 ± 0.027,0.75,0.987 ± 0.052
CNNCc1ccc(C(=O)NC(C)C)cc1 [Procarbazine hydrochloride],1.02 ± 0.24,0.973 ± 0.017,1,1.084 ± 0.0049
O=C(c1ccc(OCCN2CCCCC2)cc1)c1c(-c2ccc(O)cc2)sc2cc(O)ccc12 [Raloxifene hydrochloride],0.793 ± 0.18,0.98 ± 0.059,0.917,1.01 ± 0.025
NS(=O)(=O)c1cc2c(cc1Cl)N=C(CSCc1ccccc1)NS2(=O)=O [Benzthiazide],0.917 ± 0.25,0.919 ± 0.05,0.917,0.965 ± 0.028
CO[C@H]1/C=C/O[C@@]2(C)Oc3c(C)c(O)c4c(O)c(c(/C=N/N5CCN(C)CC5)c(O)c4c3C2=O)NC(=O)/C(C)=C\C=C\[C@H](C)[C@H](O)[C@@H](C)[C@@H](O)[C@@H](C)[C@H](OC(C)=O)[C@@H]1C [Rifampicin],1.08 ± 0.28,1.02 ± 0.018,0.833,0.991 ± 0.022
CCN(CC)CCNC(=O)COc1ccc(OC)cc1 [Mefexamide hydrochloride],1.52 ± 0.84,0.916 ± 0.021,0.833,1.07 ± 0.086
O=C(O)c1cc(/N=N/c2ccc(S(=O)(=O)Nc3ccccn3)cc2)ccc1O [Sulfasalazine],0.959 ± 0.28,1.02 ± 0.016,0.917,0.999 ± 0.034
CO[C@H]1C[C@H](O[C@H]2[C@H](C)[C@@H](O[C@@H]3O[C@H](C)C[C@H](N(C)C)[C@H]3OC(C)=O)[C@@H](C)C[C@@]3(CO3)C(=O)[C@H](C)[C@@H](OC(C)=O)[C@@H](C)[C@@H](C)OC(=O)[C@@H]2C)O[C@@H](C)[C@@H]1OC(C)=O [Troleandomycin],1.39 ± 0.74,1.12 ± 0.066,0.917,0.969 ± 0.019
O=C1OCCN1/N=C/c1ccc([N+](=O)[O-])o1 [Furazolidone],0.83 ± 0.29,0.9957 ± 0.006,1,0.935 ± 0.054
Nc1nc(CC(=O)Nc2ccc(CCNC[C@H](O)c3ccccc3)cc2)cs1 [Mirabegron],0.841 ± 0.26,1.04 ± 0.067,0.833,0.965 ± 0.014
CC(=O)OCC(=O)[C@@]1(O)CC[C@H]2[C@@H]3CCC4=CC(=O)CC[C@]4(C)[C@H]3[C@@H](O)C[C@@]21C [Cortisol acetate],1.43 ± 0.59,1.29 ± 0.049,0.25,1.01 ± 0.031
"c1ccc(CNc2ncnc3nc[nH]c23)cc1 [Aminopurine, 6-benzyl]",1.17 ± 0.43,1.01 ± 0.042,0.667,1.02 ± 0.019
CN(C)CCOC(=O)C(c1ccccc1)C1(O)CCCC1 (stereo not given) [Cyclopentolate hydrochloride],0.745 ± 0.24,0.9284 ± 0.0066,0.75,1.02 ± 0.035
O=C1O[C@H]([C@@H](O)CO)C(O)=C1O [Ascorbic acid],1.08 ± 0.33,1.01 ± 0.09,0.75,1.03 ± 0.025
COC(=O)Nc1nc2cc(Sc3ccccc3)ccc2[nH]1 [Fenbendazole],4 ± 2.6,0.568 ± 0.027,0,1.8 ± 0.13
Cn1cnc([N+](=O)[O-])c1Sc1ncnc2[nH]cnc12 [Azathioprine],1.2 ± 0.26,1.02 ± 0.042,0.833,0.994 ± 0.015

Compound,glomerular separation [1],glomerular width [2],fraction of imaged embryos annotated as normal kidney [3],pronephric angle neck segment [4]
OC(CCN1CCCCC1)(c1ccccc1)C1CC2C=CC1C2 (stereo not given) [Biperiden hydrochloride],1.06 ± 0.13,1.02 ± 0.047,0.917,1.01 ± 0.022
N=C(N=C(N)N)N1CCOCC1 [Moroxidine hydrochloride],1.26 ± 0.44,1.07 ± 0.049,0.75,0.903 ± 0.039
O=C(O[C@@H]1C[C@@H]2C[C@H]3C[C@H](C1)N2CC3=O)c1c[nH]c2ccccc12 [Dolasetron mesilate],0.787 ± 0.28,1.01 ± 0.018,0.75,0.946 ± 0.035
CCC[C@@H]1C[C@@H](C(=O)N[C@@H]([C@H]2O[C@H](SC)[C@H](O)[C@@H](O)[C@H]2O)[C@@H](C)O)N(C)C1 [Lincomycin hydrochloride],0.865 ± 0.33,0.984 ± 0.037,0.917,0.9548 ± 0.0043
NCCCC[C@H](N[C@@H](CCc1ccccc1)C(=O)O)C(=O)N1CCC[C@H]1C(=O)O [Lisinopril],1.16 ± 0.32,0.998 ± 0.058,0.833,1.02 ± 0.032
CN1CCN2c3ncccc3Cc3ccccc3C2C1 (stereo not given) [Mirtazapine],0.964 ± 0.35,0.98 ± 0.037,1,0.994 ± 0.056
Cc1cc(C(C)(C)C)c(O)c(C)c1CC1=NCCN1 [Oxymetazoline hydrochloride],1.08 ± 0.39,1.03 ± 0.078,0.833,0.976 ± 0.042
CCCCN(CCCC)CCC(O)c1cc2c(Cl)cc(Cl)cc2c2cc(C(F)(F)F)ccc12 (stereo not given) [Halofantrine hydrochloride],4.43 ± 1.8,0.655 ± 0.038,0,1.32 ± 0.061
CC(=O)/N=c1/sc(S(N)(=O)=O)nn1C [Methazolamide],0.898 ± 0.5,1.14 ± 0.06,0.636,1.02 ± 0.014
O=C(Nc1ccccc1)OCC(CN1CCCCC1)OC(=O)Nc1ccccc1 (stereo not given) [Diperodon hydrochloride],1.1 ± 0.41,0.984 ± 0.04,0.818,1.04 ± 0.024
C[C@@](Cc1ccc(O)c(O)c1)(NN)C(=O)O [Carbidopa],1.24 ± 0.38,1.0027 ± 0.00014,0.833,1.047 ± 0.0029
O=C(O)CCCC[C@@H]1SC[C@@H]2NC(=O)N[C@@H]21 [Biotin],0.993 ± 0.31,0.993 ± 0.043,0.917,1.02 ± 0.066
COc1ccc([C@@H]2Sc3ccccc3N(CCN(C)C)C(=O)[C@@H]2OC(C)=O)cc1 [Diltiazem hydrochloride],0.914 ± 0.32,1.24 ± 0.11,0.667,1.211 ± 0.0023
CC(C)(C)c1ccc(C(O)CCCN2CCC(C(O)(c3ccccc3)c3ccccc3)CC2)cc1 (stereo not given) [Terfenadine],0.943 ± 0.3,1.023 ± 0.0083,0.583,1.02 ± 0.039
CC[C@]12CCCN3CCc4c(n(c5ccccc45)C(=O)C1)[C@@H]32 [Eburnamonine (-)],1.19 ± 0.41,0.922 ± 0.059,1,1.03 ± 0.017
O=C1CN2Cc3c(ccc(Cl)c3Cl)N=C2N1 [Anagrelide],1.1 ± 0.67,0.932 ± 0.098,0.917,0.988 ± 0.027
CCCCCCC[N+](CC)(CC)CCCCc1ccc(Cl)cc1 [Clofilium tosylate],0.78 ± 0.37,1.04 ± 0.059,0.583,0.9834 ± 0.0086
O=C1NCCN1c1ncc([N+](=O)[O-])s1 [Niridazole],1.24 ± 0.57,0.867 ± 0.021,0.833,1.14 ± 0.077
CC(=O)CC(c1ccccc1)c1c(O)c2ccccc2oc1=O (stereo not given) [Warfarin],1.14 ± 0.45,0.797 ± 0.048,0.333,1.25 ± 0.027
CCOC(=O)[C@H](CCc1ccccc1)N[C@H]1CCc2ccccc2N(CC(=O)O)C1=O [Benazepril hydrochloride],0.73 ± 0.18,1.05 ± 0.023,0.75,0.964 ± 0.087
NC(=O)c1cnccn1 [Pyrazinamide],0.862 ± 0.21,1.04 ± 0.034,0.667,0.9361 ± 0.0033
CCOC(=O)C1=C[C@]2(CC)CCCN3CCc4c(n1c1ccccc41)[C@@H]32 [Vinpocetine],1.08 ± 0.2,1.037 ± 0.0011,0.909,1.05 ± 0.039
NC(=O)c1cccnc1 [Nicotinamide],1 ± 0.22,1.022 ± 0.0032,0.909,0.985 ± 0.059
Nc1ncnc2c1ncn2C1OC(COP(=O)(O)O)C(O)C1O (stereo not given) [Adenosine 5'-monophosphate monohydrate],0.936 ± 0.26,1.029 ± 0.0059,0.917,0.9657 ± 0.0086
C#C[C@]1(OC(C)=O)CC[C@H]2[C@@H]3CCC4=CC(=NO)CC[C@@H]4[C@H]3CC[C@@]21CC (mixture of isomers) [Norgestimate],2.81 ± 1.2,0.858 ± 0.059,0.0833,1.37 ± 0.015
COc1cc2nc(N3CCN(C(=O)C4COc5ccccc5O4)CC3)nc(N)c2cc1OC (stereo not given) [Doxazosin mesylate],0.958 ± 0.6,0.965 ± 0.026,1,1.007 ± 0.003
CC(=O)[C@@]1(O)CC[C@H]2[C@@H]3C[C@H](C)C4=CC(=O)C=C[C@]4(C)[C@@]3(F)[C@@H](O)C[C@@]21C [Fluorometholone],1.11 ± 0.27,1.174 ± 0.0086,0.417,0.997 ± 0.035
